ChEMBL document CHEMBL3988442, “University of Dundee, Small-Polar-MMV Screening Library” (2021)
The whole screen tested about 48,000 compounds, of which about 13,000 (27%) showed an effect of 50% or more. This is one part of the list.

test system: Wolbachia pipientis; assay: Anti-Wolbachia Cell-Based Screen; assay type: functional; design: scale not given: in the data most compounds retested in dose-response had high values; conditions: 5 µM

| Structure (SMILES) | Percent Effect [%] |
| --- | --- |
| O=C(CCNc1ccc(Cl)cn1)NCc1ccncc1 | -15.58 |
| COc1ccc(S(=O)(=O)Cc2noc(CC(C)C)n2)cc1 | -2.844 |
| COCC1CCN(CCCc2cccc(OC)c2)CC1 | -10.46 |
| CN1CCN(Cc2cccnc2)C2(CCN(c3ncccn3)C2)C1=O.O=C(O)C(F)(F)F.O=C(O)C(F)(F)F (configuration not stated) | -6.592 |
| Cn1cc(CN2CC[C@@H]3[C@@H]2CCN3C(=O)c2cccc(F)c2)cn1.O=C(O)C(F)(F)F | -56.05 |
| Cn1ccc(CNC(=O)Nc2ccc(S(=O)(=O)C(F)F)cc2)c1 | -20.88 |
| CC(=O)NCCC(=O)NCCCOc1c(C)cccc1C | 1.2 |
| Cc1ccc(-c2nc(CN3CCC(C(=O)N(C)C)CC3)cs2)o1 | 9.027 |
| COc1ccc(C(=O)O)c(OCC(=O)NC(C)c2ccccc2)c1 (configuration not stated) | -11.95 |
| Cc1nn(C)c(C)c1CN(C(=O)c1cnc(O)cn1)C(C)C | -5.966 |
| Cc1nn(C)c(N(C)C)c1CNCc1ccc(C(=O)N(C)C)cc1 | 123.8 |
| Cc1nc2ccccc2nc1CN1CCCC1c1c(C)nn(C)c1C (configuration not stated) | 2.386 |
| Cc1nccn1CCC(=O)N1CCC2(CCC(=O)N(CC3CC3)C2)CC1 | 117.2 |
| CCNC(=O)[C@@H]1CCCN1C1(C(=O)NC)CCCCC1.Cl | 1.197 |
| O=C1c2cc(Br)cc(Br)c2OCC1(CN1CCCC1)CN1CCCC1 | 108.8 |
| CC(C)N1CCC(Cc2cncc(-c3ccccc3C(=O)O)n2)C1 (configuration not stated) | 128.5 |
| COc1ccc2cc(CN(C)CCN3CCCCC3=O)c(=O)[nH]c2c1 | 1.998 |
| Cn1cccc1C(CNC(=O)COc1ccc(Cl)cc1Cl)N1CCCC1 (configuration not stated) | -0.05475 |
| CS(=O)(=O)NCC1CCCCN1C(=O)c1cccc(C(F)(F)F)c1 (configuration not stated) | 93.67 |
| Cn1c(CS(=O)(=O)Cc2cccc(Cl)c2)cc(=O)n(C)c1=O | 7.085 |
| O=C1CC(C(=O)Nc2nnc(-c3ccccn3)[nH]2)c2ccccc2N1 (configuration not stated) | -11.02 |
| CNC(=O)NCC1CCC2(CCN(C(=O)c3ccccn3)CC2)CO1.O=C(O)C(F)(F)F (configuration not stated) | 105.2 |
| CC(Cn1cccn1)NC(=O)NCCN1CCCCCC1=O (configuration not stated) | -10.88 |
| CCOCc1nc2c(c(N3CC=CC3)n1)CCN(CC1CC1)CC2 | -17.04 |
| CN(C)C(=O)COC[C@]12COC[C@H]1CN(CCc1ccccc1)C2.O=C(O)C(F)(F)F | 103 |
| O=C1CCC2(CCCN(C(=O)c3ccoc3)C2)CN1Cc1ccncc1 (configuration not stated) | 9.259 |

| Structure (SMILES) | Percent Effect [%] |
| --- | --- |
| CCC(CN1CCCCC1)NC(=O)C1(c2ccc(F)cc2)CC1.O=C(O)CC(O)(CC(=O)O)C(=O)O (configuration not stated) | 147.4 |
| CO[C@@H]1CCN(Cc2c(C)noc2C)[C@@H]2CN(Cc3cccnc3)C[C@@H]21.O=C(O)C(F)(F)F.O=C(O)C(F)(F)F.O=C(O)C(F)(F)F | 82.84 |
| O=C(c1cscn1)N1CCC2(CC1)CCN(S(=O)(=O)c1ccccc1)C2 | -2.013 |
| O=C(Cn1nnc(-c2cc3ccccc3o2)n1)N1CCOCC1 | -8.281 |
| CN(C)C(=O)CN1CCN(c2ccnc3c(F)ccc(F)c23)CC1 | 6.891 |
| Cc1noc(C)c1CN(C)C(=O)NC1CCN(C2CC2)CC1 | -39.67 |
| CC(C)NC(=O)CCNC(=O)Nc1cccc(-c2nccn2C)c1 | -18.82 |
| CNC(=O)c1cccc(CCNc2ncc(Br)cn2)c1 | -10.19 |
| Cc1cccc(C2CCCN2C(=O)CCS(C)(=O)=O)c1C (configuration not stated) | -5.02 |
| Cc1ccc2c(c1)nc1n2[C@@H](CNC(=O)c2ccccn2)COC1 | 6.729 |
| O=C(c1ccno1)N1CCO[C@]2(CCC[C@@H]2COCc2ccncc2)C1 | -0.3534 |
| COc1ccc(C(=O)N2CCC(C3CCN(c4ncccn4)CC3)C2)o1 (configuration not stated) | -7.407 |
| O=c1c2cccnc2cnn1CC(O)c1cccc(Cl)c1 (configuration not stated) | -24.01 |
| COc1ccc(CC(=O)N2CCCC(n3cc(C)cn3)C2)cc1F (configuration not stated) | -2.795 |
| Cn1ccc2c(C(=O)N3CCN(C(=O)C4CCCC4)CC3)cccc21 | 117.3 |
| N#Cc1cccc(C(=O)NC2CCc3c(ccc(=O)n3CC3CC3)C2)c1 (configuration not stated) | 110.8 |
| Cc1ccc(CN2CCOC3(CCN(C(=O)N4CCCC4)CC3)C2)cc1.O=C(O)C(F)(F)F | -8.825 |
| O=c1cc(Cn2cncn2)nc2n1CCCN(CC1CCOCC1)C2 | -15.84 |
| Cc1ccc(-c2nc(CC(=O)NCC(C)N3CCOCC3)cs2)o1 (configuration not stated) | -1.179 |
| Cc1cc(-c2ccccc2C(=O)O)nc(C2CCCN(C)C2)n1 (configuration not stated) | 123 |
| OCCNc1nccc(-c2c[nH]nc2-c2ccco2)n1 | 131.5 |
| O=C(Nc1ccccc1C(=O)N1CCCC1)NC1CCOCC1 | -1.242 |
| O=C(O)C(F)(F)F.O=C(O)C(F)(F)F.O=C(O)c1cc2c(nc1-c1ccoc1)CCN(CC1CCOC1)CC2 (configuration not stated) | 7.736 |
| CCn1ccnc1CN1CCCN(C(=O)C2(C#N)CCCCC2)CC1 | -5.352 |
| Cc1cc(CN(C)CCN(C)c2ccccc2)no1 | 9.198 |
| COc1cc2c(cc1OC)S(=O)(=O)N(Cc1ccccc1)C2=O | -12.48 |
